Measured values from PubChem BioAssay.
Activity calls are given as the source filed them. Unless noted, how the calls were made is not given here.

Tests used:
[1] = tested on: Wnt5a (protein binding on small-molecule microarray); test: small molecules binding Wnt5a protein – biophysical, small-molecule microarray, 635/667 nm fluorescence, primary screen (AID 1142); conditions: 635 nm fluorescence, higher = more signal;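 further: fluorescence read at 667 nm with signal to noise per printed feature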
[2] = ATP-based viability of Huh7 replicon cells – cell-based, CellTiter-Glo luminescence, basal, 48 h, cytotoxicity control for HCV replication inhibitor project, primary screen (AID 1143); conditions: higher = more signal, called active from +8 up or from −8 down;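 further: Huh7 hepatoma cells carrying a hepatitis C replication reporter with no stimulus; test concentration not given here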
[3] = Pseudomonas biofilm growth suppression – PAO1 strain, BacTiter-Glo luminescence, LB-PBS, primary screen (AID 1144); conditions: P. aeruginosa PAO1 biofilm, 12 h, higher = more signal
[4] = basal CRE-LacZ reporter activity in PC12 – cell-based, unstimulated, primary screen (AID 1145); conditions: no forskolin, luminescence, 4.5 h, higher = more signal, called active from +8 up or from −8 down
[5] = forskolin-driven CRE-LacZ activity in PC12 – cell-based, CRE-LacZ reporter, forskolin-stimulated, primary screen (AID 1146); conditions: luminescence, 4.5 h, higher = more signal, called active from +8 up or from −8 down;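 further: PC12 cells with 6xCRE LacZ reporter stimulated by forskolin 10 µM; beta-galactosidase reporter signal reflecting CREB driven transcription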
[6] = molecular target: Streptavidin (Streptomyces avidinii) (UniProt P22629); test: compounds binding control protein streptavidin – biophysical, small-molecule microarray, 635/667 nm fluorescence, artefact control for SMM compound annotation, primary screen (AID 1147); conditions: higher = more signal;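 further: signal reflects streptavidin binding to arrayed compounds as a control protein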
[7] = probe aInhba binding on compound microarray – biochemical, small-molecule microarray, 635/667 nm fluorescence, primary screen (AID 1148); conditions: higher = more signal;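 further: score merges 667nm spot fluorescence with signal-to-noise for antibody binding to printed compounds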
Torsin-1A (Homo sapiens) [8] = molecular target: Torsin-1A (Homo sapiens) (UniProt O14656); test: TOR1A wild-type binding on microarray – cell lysate, small-molecule microarray, lysate, 635/667 nm, primary screen (AID 1149); conditions: COS7 hTOR1A-WT lysate, 635 nm fluorescence, higher = more signal
Torsin-1A (Homo sapiens) [9] = molecular target: Torsin-1A (Homo sapiens) (UniProt O14656); test: torsin A mutant lysate binding on microarrays – cell lysate, small-molecule microarray, COS7 lysate, 635/667 nm fluorescence, primary screen (AID 1150); conditions: COS7 hTOR1A mutant lysate, 635 nm fluorescence, higher = more signal;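 further: score pools 667 nm emission and signal to noise measuring lysate protein binding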
[10] = tested on: Sonic hedgehog protein (Shh); test: Sonic hedgehog microarray binding compounds – biochemical, small-molecule microarray, 635/667 nm fluorescence, primary screen (AID 1151); conditions: 635 nm fluorescence, higher = more signal;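 further: Shh protein binding to compounds spotted on small-molecule microarray slides; score combines spot fluorescence intensity with signal-to-noise across triplicate slides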
[11] = optical density shifts of acrAB sulA E. coli – strain DRC41, OD650, 48 h, E. coli filamentation inducer project, primary screen (AID 1152); conditions: higher = more signal, called active from +8 up or from −8 down;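 further: E. coli MC1000 strain DRC41 lacking acrAB efflux pump and sulA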
[12] = probe aLefty1 binding on compound microarray – biochemical, small-molecule microarray, 635/667 nm fluorescence, primary screen (AID 1153); conditions: higher = more signal;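 further: score merges spot fluorescence with signal-to-noise ratio from the scanned slide images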
[13] = plasmodial surface anion channel blockers, osmotic lysis – cell-based, P. falciparum Indochina, OD700, 1 h, primary screen (AID 1154); conditions: P. falciparum Indochina infected RBC osmotic lysis, higher = more signal, called active from +8 up or from −8 down
[14] = plasmodial surface anion channel blockers, osmotic lysis – cell-based, P. falciparum Indochina, OD700, 2 h, primary screen (AID 1155);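 further: lysis reports solute entry through the parasite surface anion channel PSAC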; conditions: P. falciparum Indochina infected erythrocytes, higher = more signal, called active from +8 up or from −8 down
[15] = changes in parasitized red cell lysis, either direction – P. falciparum Indochina, OD700, 3 h, PSAC antagonist project, primary screen (AID 1156); conditions: P. falciparum-infected erythrocytes, osmotic lysis, higher = more signal, called active from +8 up or from −8 down
[16] = plasmodial surface anion channel blockers, osmotic lysis – cell-based, P. falciparum Indochina, OD700, 18 h, primary screen (AID 1157); conditions: P. falciparum Indochina infected erythrocytes, osmotic lysis OD700, 18 h; higher = more signal, called active from +8 up or from −8 down
[17] = S6 kinase pathway phospho-S6 level changes – cell-based, A549, cytoblot, luminescence, serum-stimulated, primary screen (AID 1158); conditions: 5 h, higher = more signal;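 further: serum-stimulated A549 lung adenocarcinoma cells; signal is phosphorylated S6 detected by cytoblot immunostaining with HRP secondary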
[18] = molecular target: NADPH oxidase 2 (Homo sapiens) (UniProt P04839); test: compounds shifting NOX2 Amplex Red fluorescence – cell-based, HEK293-NOX2, PMA-stimulated, NOX inhibitor project, primary screen (AID 1159); conditions: 45 min, higher = more signal, called active from +8 up or from −8 down; further: test concentration not given here
[19] = molecular target: NADPH oxidase 4 (Homo sapiens) (UniProt Q9NPH5); test: compounds shifting NOX4 Amplex Red fluorescence – cell-based, HEK293-NOX4, tetracycline-induced, NOX inhibitor project, primary screen (AID 1160); conditions: HEK293-NOX4, Amplex Red H2O2 fluorescence, 45 min; higher = more signal, called active from +8 up or from −8 down
[20] = molecular target: NADPH oxidase 5 (Homo sapiens) (UniProt Q96PH1); test: compounds shifting NOX5 Amplex Red fluorescence – cell-based, HEK293-NOX5, NOX inhibitor project, primary screen (AID 1161); conditions: HEK293-NOX5, ionomycin, 45 min, higher = more signal
NADPH oxidase 5 (Homo sapiens), sequence (Q96PH1 whole entry, looked up): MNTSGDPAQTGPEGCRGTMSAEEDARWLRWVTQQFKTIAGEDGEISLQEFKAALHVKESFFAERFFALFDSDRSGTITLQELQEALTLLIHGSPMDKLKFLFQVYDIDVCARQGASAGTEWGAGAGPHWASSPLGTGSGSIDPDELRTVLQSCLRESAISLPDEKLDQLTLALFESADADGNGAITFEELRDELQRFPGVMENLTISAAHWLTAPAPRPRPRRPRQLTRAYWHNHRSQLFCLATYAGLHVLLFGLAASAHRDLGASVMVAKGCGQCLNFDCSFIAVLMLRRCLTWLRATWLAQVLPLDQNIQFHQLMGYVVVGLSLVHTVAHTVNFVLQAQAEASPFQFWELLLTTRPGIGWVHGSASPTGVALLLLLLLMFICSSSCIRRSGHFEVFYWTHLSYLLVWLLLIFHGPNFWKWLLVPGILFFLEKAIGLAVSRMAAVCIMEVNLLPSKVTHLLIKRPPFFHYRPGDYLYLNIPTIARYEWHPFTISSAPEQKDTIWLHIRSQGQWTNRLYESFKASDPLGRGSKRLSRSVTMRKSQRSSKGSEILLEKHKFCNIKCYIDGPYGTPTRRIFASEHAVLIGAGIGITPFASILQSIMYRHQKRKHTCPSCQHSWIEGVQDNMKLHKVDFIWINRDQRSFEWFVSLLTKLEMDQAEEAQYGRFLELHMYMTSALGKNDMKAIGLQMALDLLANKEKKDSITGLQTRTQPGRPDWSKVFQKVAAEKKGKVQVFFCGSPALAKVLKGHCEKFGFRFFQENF

NADPH oxidase 4 (Homo sapiens), sequence (Q9NPH5 whole entry, looked up): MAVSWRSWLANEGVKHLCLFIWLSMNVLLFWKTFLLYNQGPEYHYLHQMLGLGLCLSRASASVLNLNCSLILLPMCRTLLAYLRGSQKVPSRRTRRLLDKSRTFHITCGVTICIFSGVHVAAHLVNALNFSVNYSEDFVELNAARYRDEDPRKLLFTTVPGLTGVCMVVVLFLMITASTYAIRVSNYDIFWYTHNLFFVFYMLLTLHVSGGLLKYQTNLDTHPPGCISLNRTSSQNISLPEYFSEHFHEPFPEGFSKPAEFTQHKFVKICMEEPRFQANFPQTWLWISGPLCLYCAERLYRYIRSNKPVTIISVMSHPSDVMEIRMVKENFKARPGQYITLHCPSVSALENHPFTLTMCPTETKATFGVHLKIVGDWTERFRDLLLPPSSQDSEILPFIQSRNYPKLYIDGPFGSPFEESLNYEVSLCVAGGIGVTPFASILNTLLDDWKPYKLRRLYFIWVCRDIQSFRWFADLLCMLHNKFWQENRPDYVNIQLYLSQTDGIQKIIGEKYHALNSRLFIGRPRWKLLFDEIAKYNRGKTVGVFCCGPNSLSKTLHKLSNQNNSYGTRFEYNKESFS
Torsin-1A (Homo sapiens), sequence (O14656 whole entry, looked up): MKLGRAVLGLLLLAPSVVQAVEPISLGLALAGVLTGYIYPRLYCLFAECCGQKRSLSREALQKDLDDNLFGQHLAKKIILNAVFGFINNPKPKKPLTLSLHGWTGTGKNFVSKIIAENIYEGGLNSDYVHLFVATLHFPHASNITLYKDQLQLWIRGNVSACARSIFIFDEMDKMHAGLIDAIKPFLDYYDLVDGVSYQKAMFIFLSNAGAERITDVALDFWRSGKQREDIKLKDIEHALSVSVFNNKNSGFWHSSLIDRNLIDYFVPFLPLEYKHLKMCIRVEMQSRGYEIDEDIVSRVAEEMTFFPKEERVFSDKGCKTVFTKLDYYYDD
Streptavidin (Streptomyces avidinii), sequence (P22629 whole entry, looked up): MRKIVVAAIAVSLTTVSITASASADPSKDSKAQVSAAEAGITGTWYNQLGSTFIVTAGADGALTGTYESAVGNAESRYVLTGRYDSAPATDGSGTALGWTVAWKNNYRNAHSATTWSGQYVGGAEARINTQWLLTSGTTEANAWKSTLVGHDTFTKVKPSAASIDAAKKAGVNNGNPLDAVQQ
NADPH oxidase 2 (Homo sapiens), sequence (P04839 whole entry, looked up): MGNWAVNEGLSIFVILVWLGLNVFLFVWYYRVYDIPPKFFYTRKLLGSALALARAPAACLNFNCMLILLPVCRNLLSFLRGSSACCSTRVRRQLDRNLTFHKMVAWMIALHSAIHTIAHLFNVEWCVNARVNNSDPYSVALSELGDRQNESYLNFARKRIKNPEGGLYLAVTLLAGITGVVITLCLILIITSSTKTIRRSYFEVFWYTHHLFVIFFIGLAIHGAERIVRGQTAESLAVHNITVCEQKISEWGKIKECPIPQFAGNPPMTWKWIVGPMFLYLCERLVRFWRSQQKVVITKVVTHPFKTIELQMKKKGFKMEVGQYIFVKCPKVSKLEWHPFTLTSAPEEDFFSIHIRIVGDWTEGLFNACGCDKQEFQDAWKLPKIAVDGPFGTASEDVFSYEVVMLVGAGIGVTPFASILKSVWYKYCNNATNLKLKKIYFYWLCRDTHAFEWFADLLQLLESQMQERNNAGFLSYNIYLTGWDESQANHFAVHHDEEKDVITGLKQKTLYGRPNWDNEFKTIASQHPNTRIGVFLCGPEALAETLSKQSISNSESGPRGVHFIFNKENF

| Compound | composite z-score [1] | z-score [2] | z-score [3] | z-score [4] | z-score [5] | composite z-score [6] | composite z-score [7] | composite z-score (Torsin-1A (Homo sapiens) [8]) | composite z-score (Torsin-1A (Homo sapiens) [9]) | composite z-score [10] | z-score [11] | composite z-score [12] | z-score [13] | z-score [14] | z-score [15] | z-score [16] | z-score [17] | z-score [18] | z-score [19] | z-score [20] |
| --- | --- | --- | --- | --- | --- | --- | --- | --- | --- | --- | --- | --- | --- | --- | --- | --- | --- | --- | --- | --- |
| C=CCOC(=O)[C@@H]1[C@H]2C(=O)O[C@H](c3ccccc3)[C@H](c3ccccc3)N2[C@H](c2ccc(OCCOC(=O)[C@H]3C[C@H]4C(=O)N5CCC[C@H]5C(=O)N4[C@H]3c3cccc(OCCO)c3)cc2)[C@@]12C(=O)Nc1ccc(I)cc12 | 0.473 | 0.0351 (inactive) | -0.699 (inactive) | 0.545 (inactive) | -0.206 (inactive) | 0.502 | -0.0552 | 0.438 | 0.618 | 1.97 | -0.565 (inactive) | -0.101 | 1.72 (inactive) | 1.39 (inactive) | -0.341 (inactive) | 0.84 (inactive) | -0.101 | 0.929 (inactive) | 0.788 (inactive) | 0.32 |
| CN(C)C(=O)[C@]1(Cc2ccccc2)N=C(c2ccc(OCCCO)cc2)O[C@@H]1c1ccccc1CN=[N+]=[N-] | 0.552 | -3.95 (inactive) | -0.754 (inactive) | -0.655 (inactive) | 2.45 (inactive) | 1.34 | 0.136 | 1.12 | 0.737 | 0.0325 | 0.631 (inactive) | 0.313 | 27.3 (active) | 17.5 (active) | 1.11 (inactive) | 2.14 (inactive) | 0.0358 | -3.22 (inactive) | -0.846 (inactive) | -1.24 |
| COC(=O)C1(Cc2ccccc2)C=C2C(=C(C)C(=O)C2C)CN1 (stereo not given) | 0.266 | -0.723 (inactive) | 0.454 (inactive) | 0.0075 (inactive) | 0.727 (inactive) | 0.621 | 0.155 | 0.103 | 0.0914 | -0.691 | -0.492 (inactive) | 0.695 | 0.756 (inactive) | -0.425 (inactive) | -0.662 (inactive) | -1.2 (inactive) | 2.47 | 0.436 (inactive) | -0.568 (inactive) | -4 |
| CC(C)C(CO)N1C(=O)[C@@H]2C3C(=O)OCCC/C=C\[C@H]3OC23C=CCN(Cc2ccccc2)C(=O)[C@@H]13 (stereo not given in full) | 0.0204 | -0.294 (inactive) | 2.31 (inactive) | 0.601 (inactive) | 0.312 (inactive) | -1.14 | 0.0212 | 0.662 | 0.825 | 0.855 | 0.83 (inactive) | -0.0035 | 1.12 (inactive) | 0.405 (inactive) | 1.12 (inactive) | 0.503 (inactive) | 0.186 | 1.25 (inactive) | 0.838 (inactive) | 2.26 |
| O=C1[C@H]2C=C(I)[C@H](C[C@@H]2c2ccccc2)[C@@]12CO2 | -0.303 | -0.496 (inactive) | 0.686 (inactive) | 0.849 (inactive) | 1.31 (inactive) | -0.144 | -0.0762 | -0.114 | -0.153 | 0.147 | -1.76 (inactive) | -0.15 | 0.613 (inactive) | 0.0069 (inactive) | 0.402 (inactive) | -0.0396 (inactive) | -0.164 | -0.66 (inactive) | 0.265 (inactive) | -0.666 |
| CCOC(=O)C[C@H]1[C@H](OC(=O)c2ccccc2-c2ccccc2)[C@@H](NC(=O)C2CCCCC2)c2cc(OCCCO)ccc2N1C(=O)c1ccc2ccccc2n1 | 0.243 | -0.911 (inactive) | 0.507 (inactive) | 4.83 (inactive) | 1.51 (inactive) | 0.155 | 0.222 | 0.237 | 0.133 | 0.897 | -0.899 (inactive) | -0.167 | 3.85 (inactive) | 0.192 (inactive) | -0.192 (inactive) | 0.255 (inactive) | -0.342 | 0.618 (inactive) | 1.23 (inactive) | 2.62 |
| O=C1C[C@@](C(=O)O)(c2ccc([N+](=O)[O-])cc2)[C@@H](c2ccc(CO)cc2)N1C1CCCCC1 | 0.239 | -3.27 (inactive) | 0.381 (inactive) | -0.179 (inactive) | -0.337 (inactive) | 0.856 | -0.0645 | 0.298 | 0.371 | 0.478 | -0.485 (inactive) | 0.0984 | 5.95 (inactive) | 0.732 (inactive) | 2.38 (inactive) | 0.646 (inactive) | 0.197 | -0.127 (inactive) | -1.27 (inactive) | 0.369 |
| C=C(COC)/C(=C/C[C@@H](OC(C)=O)c1ccccc1OCCO)c1cnc2ccccc2c1 | 0.3 | -2.52 (inactive) | 0.514 (inactive) | 8.98 (active) | 0.879 (inactive) | 0.219 | -0.0087 | 2.53 | 2.34 | 2.29 | -0.146 (inactive) | 0.267 | 28.1 (active) | 14.2 (active) | 1.56 (inactive) | 1.71 (inactive) | 0.413 | -1.22 (inactive) | -1.04 (inactive) | -0.792 |
